Assay results: ChEMBL document CHEMBL3988442, “University of Dundee, Small-Polar-MMV Screening Library” (2021)
In all, about 48,000 compounds went through this assay and about 13,000 (27%) showed an effect of 50% or more. The list shows a part of the results.

These molecules were tested on Wolbachia pipientis (assay: Anti-Wolbachia Cell-Based Screen). Settings: 5 µM.
Assay type: functional
Design: scale not given: in the data most compounds retested in dose-response had high values

Row | SMILES | Percent Effect [%]
1 | FC(F)(F)c1cc(N2CCc3ncnc(NC4CC4)c3CC2)ncn1 | -22.18
2 | Cc1ccccc1-c1noc(CN2CCC(c3ccn[nH]3)CC2)n1 | -44.64
3 | O=C(c1ccnc(N2CCOC(C(F)(F)F)C2)c1)N1CCCC1 (stereo not drawn) | 104.2
4 | CCN(Cc1ccncc1)C(=O)CCn1c(C)cc2ccccc21 | -6.043
5 | CC(C)NC(=O)N1CCOC2(CCCN(c3cccc(C#N)c3)C2)C1 (stereo not drawn) | -9.45
6 | CC(NC(=O)Cn1cccn1)c1ccc2c(c1)OCCO2 (stereo not drawn) | 96.81
7 | CN1CCCCC1Cc1nc2c(cc1C(N)=O)CCC2 (stereo not drawn) | -3.187
8 | OCc1ccncc1NCc1cnc(-c2ccccn2)s1 | -4.749
9 | Cc1n[nH]c(C)c1CCC(=O)N[C@@H]1CCC[C@@H](Oc2ccccc2)[C@@H]1O | 124.4
10 | CN1CCCc2cc(CNC(=O)c3cccnc3O)ccc21 | 90.33
11 | O=S(=O)(C1CC1)N1CCCC2(COCCN(c3nncs3)C2)C1 (stereo not drawn) | 1.243
12 | CCC(=O)Nc1cccc(OCC(=O)N(C)Cc2nc(C)c[nH]2)c1 | -12.77
13 | O=C(C1CCOCC1)N1C[C@H]2C[C@H](OCc3ccccc3)C[C@H]2C1 | 85.95
14 | CCN(Cc1ccncc1)C(=O)c1cn(CCCc2ccccc2)nn1 | -1.571
15 | Cc1ccc(N2CCC(C(O)c3cccs3)CC2)nn1 (stereo not drawn) | 12.98
16 | O=C(Nc1ccnc2ccnn12)c1ccc(N2CCC(O)CC2)cc1 | 5.741
17 | CC[C@@]1(O)CCN(C(=O)c2ccc(-c3cccc(F)c3)cc2)C[C@H]1O | -0.249
18 | Cc1ncnc2c1CCN(Cc1cccs1)CC2.O=C(O)C(F)(F)F | -21.74
19 | Cc1noc(C(C)N2CCN(CCC(=O)N3CCOCC3)CC2)n1 (stereo not drawn) | 136
20 | O=C(NCCNc1ncccn1)c1ccc(Cl)s1 | 24.49
21 | CCn1cc(CN2CCC(CN3CCCCC3)CC2)cc1C#N | -0.8018
22 | CC/C=C(/C)C(=O)N1CSCC1C(=O)N(C)CCc1ccncc1 (stereo not drawn) | -7.241
23 | Cc1ccc(N2CCCC(NCc3cscn3)C2)nn1 (stereo not drawn) | -5.01
24 | CN(C)c1cncc(C2CCN(CCO)CC2)n1 | -9.091
25 | COCCN1CCN(C(C)C(=O)Nc2ccnn2C(C)C)CC1 (stereo not drawn) | -8.101
26 | O=C1CN(C(=O)CC2C(=O)NCCN2CC2CCCCC2)CCN1 (stereo not drawn) | -19.63

Row | SMILES | Percent Effect [%]
27 | Cc1ccc(CN2CCN(c3cc(NCCO)ncn3)CC2CCO)o1 (stereo not drawn) | -3.553
28 | NC(=O)c1cc(C2CCCN(CCc3ccc4c(c3)CCO4)C2)n[nH]1 (stereo not drawn) | 94.15
29 | CCOCc1cncc2c1CCN(S(=O)(=O)c1ccc(C)cc1)C2 | 7.269
30 | COc1ccccc1C(O)CNC(=O)Nc1ncccc1C (stereo not drawn) | 0.5949
31 | CCOc1c(Br)cc(CNCCc2nnc3n2CCCCC3)cc1OC.Cl | 15.42
32 | CCOCC1c2c(ncn2C(C)C)CCN1C(=O)CC (stereo not drawn) | -9.692
33 | O=C(O)c1ccccc1-c1ccc(CN2CC(O)C2)cc1 | 128.6
34 | COc1ccc(-c2ccnc3c2C(=O)CCC3)cc1 | -3.402
35 | CC(C)c1nc(C(=O)N2CCCC(N)CC2)cs1 (stereo not drawn) | -4.509
36 | COCCN(Cc1ccncc1)C(=O)CCSCc1ccc(F)cc1 | -3.369
37 | CN(C)CCNC(=O)Nc1cccc(C[S+]([O-])Cc2ccccc2)c1 (stereo not drawn) | -3.662
38 | Cc1noc(C)c1CN1CCn2cc(CN3CCOCC3)nc2C1 | 95.37
39 | CNC(=O)CN1CCOCC2(CCCN(Cc3ccc(F)cc3)C2)C1.O=C(O)C(F)(F)F.O=C(O)C(F)(F)F (stereo not drawn) | 113
40 | CC(=O)N1CCN(Cc2csc(-c3cnn(C)c3)n2)CC1 | -2.698
41 | CN(C)S(=O)(=O)N1CCC(C)(c2ncc(C(N)=O)s2)CC1 | 173.8
42 | O=C(c1cn(-c2cc(N3CCSCC3)ncn2)cn1)N1CCSCC1 | 23.31
43 | CCN(Cc1ccc2c(c1)OCCO2)C(=O)NC(C)Cn1ccnc1 (stereo not drawn) | 1.976
44 | CCCC1c2cccn2CCN1C(=O)c1cc(CC)no1 (stereo not drawn) | 123.5
45 | CC(C)CN1CC(O)CN(S(=O)(=O)c2ccc(F)cc2)CC1=O (stereo not drawn) | 103.6
46 | CC(C)(C)c1nnc(CN2CCOC(Cn3cncn3)C2)o1 (stereo not drawn) | 5.198
47 | CN(c1cccc(C#N)c1)S(=O)(=O)c1cc(C(=O)O)ccc1Cl | -8.921
48 | Cc1ccc(Cl)cc1N1CCC(CNC(=O)CC(F)(F)F)C1 (stereo not drawn) | -9.569
49 | CN1CCC(Oc2ccc(NC(=O)c3ccccc3)cc2)CC1 | 6.259
50 | CN(Cc1cccnc1)CC1CC12CCN(Cc1nccs1)CC2 (stereo not drawn) | 11.24
51 | CC(NC(=O)Nc1ccc(S(C)(=O)=O)cc1)c1ccc2c(c1)CC(=O)N2 (stereo not drawn) | 11.72
52 | Cn1cnnc1C1CCCN(C(=O)NCCc2ccccn2)C1 (stereo not drawn) | -4.673

Row | SMILES | Percent Effect [%]
53 | O=C(c1cscn1)N1CCC(Cn2cc(-c3ccsc3)nn2)CC1 | 2.039
54 | CNS(=O)(=O)CC1CCCN1C(=O)c1ccc2cc[nH]c2c1 (stereo not drawn) | -9.261
55 | Cc1cnc(NC2CCc3c(ccc(=O)n3C)C2)nc1 (stereo not drawn) | 9.132
56 | COCC1COCCC12CCN(C(=O)CCOc1ccccc1)CC2 (stereo not drawn) | 9.795
57 | CCCS(=O)(=O)N1CCc2onc(CNc3ncccn3)c2C1 | 6.344
58 | CCn1c(CN(C)C)nnc1C1CCN(c2ccnc(C)c2)CC1 | -12.28
59 | CC(=O)N1CCOC(c2cncc(CCC(N)=O)n2)C1 (stereo not drawn) | 132.1
60 | CCCC(C)CS(=O)(=O)NCc1cccnc1OC (stereo not drawn) | 6.664
61 | Nc1ccc(CC2CCCN(Cc3c[nH]cn3)C2)nn1 (stereo not drawn) | 105.7
62 | CC(C)CN1CCS(=O)(=O)[C@@H]2CCN(S(=O)(=O)CC(C)C)CC[C@@H]21.O=C(O)C(F)(F)F | -0.8095
63 | Cc1nn(C)c(C)c1OCC(=O)NCc1cccc(C(=O)O)c1 | 4.585
64 | CN(C)C(CNCc1nc(-c2ccsc2)no1)c1cccs1 (stereo not drawn) | 32.89
65 | CC(=O)N1N=C(Cc2ccccc2)OC1C(=O)NCC(C)C (stereo not drawn) | 119.9
66 | COCCN1CCN(C(=O)c2ccccc2C(C)=O)[C@H]2CS(=O)(=O)C[C@H]21 | -3.299
67 | Cc1cccc(S(=O)(=O)N2C[C@@H]3C[C@@H](c4nnc(C)[nH]4)O[C@@H]3C2)c1 | 102.4
68 | O=C(CCOc1ccccc1F)N1CCCCC1Cn1cccn1 (stereo not drawn) | 114.4
69 | CN(C)C(=O)CC1CC2(CCN(C(=O)N(C)C)CC2)Oc2ccccc21 (stereo not drawn) | -10.67
70 | COc1cc(C(=O)N2CCCS2(=O)=O)cc(Cl)c1OC | 11.62
71 | Cc1cnc(C(=O)N2CCc3ncnc(-c4cnn(C)c4)c3CC2)cn1 | 103.6
72 | CN(Cc1noc(C2CC2)n1)CC1CCN(CCO)CC1 | 15.04
73 | CNC(=O)[C@@H]1C[C@@H](N)CN1C(=O)CCSCc1ccccc1 | -2.753
74 | Cc1cccc(N2CC3(CCN(Cc4nccn4C)C3)CC2=O)c1.O=C(O)C(F)(F)F (stereo not drawn) | 3.528
75 | O=C(O)C(c1ccc(Cl)c(F)c1)N1CCN(Cc2ccccn2)CC1 (stereo not drawn) | 0.4357
76 | Cc1cccc(CN2CCN(C(=O)c3ccc(C)[nH]c3=O)CC2)c1 | -0.706
77 | CCN1CCN(S(=O)(=O)c2cn(C(C)C)cn2)c2ccccc21 | -8.79
78 | COc1ccc(-c2nc(CCNCc3ccncc3)co2)cc1 | 89.2

Row | SMILES | Percent Effect [%]
79 | Cc1cc(C)c2cc(CNCc3ccco3)c3nn(C)c(=O)n3c2c1 | 111.5
80 | Cc1ccnc(C(=O)N2C[C@@H]3CN(S(C)(=O)=O)CCO[C@@H]3C2)c1.O=C(O)C(F)(F)F | -16.56
81 | Cc1ccc(OCCN2CCC(c3nc(C)n4c(C)csc34)CC2)cc1 | 140.7
82 | COCCN(Cc1nccs1)c1nc2c(s1)c(C)nn2C | -7.769
83 | Cc1nc(N(C)C)ncc1C(=O)N(Cc1ccncc1)CC1CCCO1 (stereo not drawn) | -9.755
84 | O=C(NCC1(N2CCOCC2)CCSC1)Nc1cn[nH]c1 (stereo not drawn) | 6.407
85 | O=C(NCc1ccccc1CN1CCCC1=O)Nc1nccs1 | -2.659
86 | COc1cnc(CN2CC(=O)N(c3ccc(C)cc3)CC2C)cc1O (stereo not drawn) | 8.35
87 | COc1cccc(CNCc2cccnc2)c1 | 125.9
88 | CS(=O)(=O)c1snnc1C1CCN(Cc2ccncc2)CC1 | -7.486
89 | COc1cc(Cl)cc(CN2CCCC(N3CCCC3)C2)c1OC (stereo not drawn) | 116
90 | N#Cc1nccnc1NCCC1CCN(CC(F)(F)F)CC1 | -10.09
91 | CN(c1ccncn1)C1CC2(CCN(C(=O)CCc3cccs3)C2)C1 (stereo not drawn) | -6.442
92 | CCc1nc(CN2CCN(C(=O)c3cc(C)nn3C)CC2)cs1 | -4.839
93 | CCOc1ccc(C(=O)N2CCCC2c2c(C)nn(C)c2Cl)cn1 (stereo not drawn) | 128
94 | Cn1cc(C(O)CNC(=O)c2sccc2OC(F)F)cn1 (stereo not drawn) | -0.7442
95 | CC1(C)OCC(CNC(=O)c2cnn(-c3cc(Cl)ccc3Cl)c2N)O1 (stereo not drawn) | -0.3036
96 | CO[C@@H]1CC[C@H]2[C@H]1OCCN2C(=O)C1=CCCC1 | 4.441
97 | Cc1ncc(CNC(=O)Cc2ccc(Cl)cc2)c(C2CCCN2C)n1 (stereo not drawn) | -6.333
98 | CC(=O)Nc1ncc(S(=O)(=O)N2CCOCC2)s1 | -0.8414
99 | CN(Cc1ccc(F)cc1F)CC(C)(CO)CO | -8.016
100 | COCC(C)NC(=O)c1nnn(-c2ccc(F)cc2)n1 (stereo not drawn) | -1.834
101 | Cc1noc([C@@H]2C[C@H]3OCC[C@H]3N(Cc3cc(C)c(C)o3)C2)n1.O=C(O)C(F)(F)F | -0.5348
102 | CNc1ncc(-c2ccc(NC(=O)[C@@H]3CCCCN3)cc2)cn1 | 112.9
103 | CCC1CCCN(Cc2nc3ccccc3c(=O)[nH]2)C1 (stereo not drawn) | -14.75
